Compound activity from PubChem.
VP16 counter – VP16 counterscreen qHTS for inhibitors of ROR gamma transcriptional activity; Drosophila S2 Gal4-VP16 UAS-luciferase, luminescence, 20 h; Potency, µM (doses to about 53.6 µM), inactives show at the top dose activity, negative = inhibition, most hits filed as inhibitors; 310,000 compounds, 3.5% hits;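 also: Gal4-VP16 expression switched on by copper sulfate through the metallothionein promoter; potency is read from the fitted curve at half-maximal effect; nearly all actives have a fitted effect of over 50% in size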
RORgamma inh – qHTS for inhibitors of ROR gamma transcriptional activity; Drosophila S2 Gal4-RORgamma UAS-luciferase reporter, 20 h; Potency, µM (series often up to 53.6 µM), for the others: at the highest dose activity change, negative = inhibition, actives largely listed as inhibitors; 310,000 compounds, 5.4% hits; AID 2551, 2010; also: potency is read from the fitted curve at half-maximal effect; nearly all actives have a fitted effect of over 60% in size
Target sequence (P51450 whole entry, looked up, the tested form may be a part): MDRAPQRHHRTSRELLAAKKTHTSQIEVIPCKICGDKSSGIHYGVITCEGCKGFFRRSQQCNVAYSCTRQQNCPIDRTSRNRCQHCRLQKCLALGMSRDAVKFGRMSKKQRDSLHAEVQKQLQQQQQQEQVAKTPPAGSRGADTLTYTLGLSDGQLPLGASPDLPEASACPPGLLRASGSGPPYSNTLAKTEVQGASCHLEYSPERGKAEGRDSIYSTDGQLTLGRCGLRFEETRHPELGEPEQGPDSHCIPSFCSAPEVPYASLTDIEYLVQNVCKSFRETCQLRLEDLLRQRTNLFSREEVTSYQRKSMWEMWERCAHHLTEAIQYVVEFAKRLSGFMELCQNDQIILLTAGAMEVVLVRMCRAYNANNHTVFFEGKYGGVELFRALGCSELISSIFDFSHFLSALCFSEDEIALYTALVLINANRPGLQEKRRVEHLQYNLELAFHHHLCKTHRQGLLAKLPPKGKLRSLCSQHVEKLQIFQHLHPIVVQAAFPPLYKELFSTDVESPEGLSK
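ROR gamma transcriptional activity was tracked as Gal4-UAS luciferase output in stably transfected Drosophila Schneider cells, with compound added 1 hr before 700 uM copper sulfate induction and a 20 hr ambient-temperature incubation.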
DT40 TDP1 CPT – qHTS for Inhibitors of human tyrosyl-DNA phosphodiesterase 1 (TDP1): qHTS in cells in presence of CPT | chicken DT40 Tdp1-/-;hTDP1 cells + 20 nM CPT, ATP luminescence, 48 h | Potency, µM (doses to about 46.2 µM), for the others: at the highest dose activity change, negative = growth inhibition, usual class: inhibitors | 420,000 compounds, 12% hits | AID 686979, 2013; also: potency is read from the fitted curve at half-maximal effect; nearly all actives have a fitted effect of over 55% in size
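Chicken DT40 Tdp1-/- cells stably complemented with human TDP1 were seeded at 400 cells/well in medium containing 20 nM camptothecin, exposed to pin-transferred compounds, and grown at 37 °C for at least 48 hr. Viability was read as ATP luminescence.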
LDHA inh – qHTS assay for inhibitors of human lactate dehydrogenase; L-lactate dehydrogenase A chain (Homo sapiens), P00338; purified LDHA, NADH/diaphorase-resazurin fluorescence; hits give low values; activity change, % (values are at about 110 or 230 µM); 480,000 compounds, 0.15% hits; AID 1347041, 2019; in the data active = activity change below about -30%; inconclusive = mostly about -25% to -30%;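 also: plate controls were DMSO wells for no effect and wells without enzyme for full effect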
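Human LDH5 (2 nM) was incubated with 0.06 mM NADH and 0.2 mM pyruvate for 5 min at room temperature in Tris pH 7.4. Remaining NADH was coupled through diaphorase/resazurin, and resorufin fluorescence was read at 0 and 20 min.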
TDP1 cell noCPT – qHTS for Inhibitors of human tyrosyl-DNA phosphodiesterase 1 (TDP1): qHTS in cells in absence of CPT; Potency, µM (highest dose often 46.2 µM), for inactives: top-dose activity change, negative = growth inhibition, usual class: inhibitors; 420,000 compounds, 15% hits; DT40 Tdp1-/- hTDP1 cells, no CPT, ATP luminescence, 48 h; also: potency is read from the fitted curve at half-maximal effect; nearly all actives have a fitted effect of over 55% in size
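Luminescent ATP content (CellTiter-Glo) served as the growth readout. Knockout chicken DT40 cells expressing human TDP1 were exposed to compounds without camptothecin for a minimum 48 hr at 37 °C.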
IL-1B inflam inh – qHTS for Inhibitors of Inflammasome Signaling: IL-1-beta AlphaLISA Primary Screen | 360,000 compounds, 4.7% hits | THP-1 LPS/ATP IL-1B secretion, AlphaLISA, 16 h; hits give low values | activity change, % at 57.5 µM; in the data active = activity change below about -50%; inconclusive = mostly about -30% to -49%
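Secreted IL-1B measured by AlphaLISA bead assay after 16 h compound exposure of THP-1 cells; compounds (final up to 57.5 uM) added 1 h before LPS (250 ng/mL) and ATP (1.25 mM) stimulation; lower signal means less secretion.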
Numbers without * were called inactive; i = inactive; u = inconclusive; x = not tested or not shown. Only some compounds are listed: those with a hit (about 18% of all), similar ones and a draw of the others. Unless noted, calls follow the shape of the dose curve; as a rule, active = well fitted curve in the direction sought with a large enough effect; inconclusive = small, poorly fitted or top-dose-only effect, or another doubt; inactive = no such curve, though single readings can be large; an effect the other way counts as inactive or inconclusive. Unless noted, % is scaled to controls: 0 for no effect and ±100 for the full control effect.

SMILES	VP16 counter	RORgamma inh	DT40 TDP1 CPT	LDHA inh	TDP1 cell noCPT	IL-1B inflam inh
CC(=O)N1c2c(cc(Br)cc2S(=O)(=O)NCc2ccc(C)cc2)CC1C (configuration not stated)	-11%	6%	7%	-7	-27%	14
Cc1noc(C)c1-c1ccc(C(=O)NC2CCCCC2)c2occc12	x	x	16µM*	-3	15µM*	-7
Cn1nc(-c2ccc(F)cc2)nc2c(=O)n(C)c(=O)nc1-2	x	x	0.45µM*	25	0.63µM*	x
CCOC(=O)[C@]12Cc3c(cc(OC)c(OC)c3OC)[C@H]1N(Cc1ccccc1)C(=O)c1cc(OC)ccc12	x	x	u	0	13µM*	x
CC(C)Cc1nc(N2CCN(CC(=O)N3CCCCC3)CC2)c(C#N)c2c1CCC2	x	x	x	5	x	x
Cc1nn(-c2ccc(N3CCOCC3)nn2)c(C)c1CCC(=O)N1CCN(C)CC1	2%	0%	0%	-2	1%	12
CC1(OC(=O)CCc2ccccc2)C(=O)C=C2C=C(c3ccc(C#N)cc3)N(c3ccccc3)C=C2C1=O (configuration not stated)	-3%	-3%	u	5	13µM*	9
COc1ccc(C(=O)Oc2ccc(C(C)C)cc2)cc1Cl	x	x	x	8	x	x
c1ccc(CSc2nc3ccccc3s2)cc1	x	x	x	-1	x	x
Cc1nc(C)n(CC(=O)NCC2Cc3cc(-c4ccsc4)cc(Cl)c3O2)n1 (configuration not stated)	x	x	0%	x	u	x
O=C(N/N=C/C(Br)=C/c1ccccc1)c1ccncc1	-8%	-1%	1.6µM*	-3	1.6µM*	-84*
CCOC(=O)C1CCN(S(=O)(=O)c2ccc3c4c2CC(=O)N4CC(C)S3)CC1 (configuration not stated)	8%	-3%	21µM*	9	u	22
Nc1c(C(=O)Nc2ccc(S(=O)(=O)N3CCCC3)cc2)sc2nc3ccc(OC(F)(F)F)cc3cc12	10µM*	16µM*	9.2µM*	-7	18µM*	-97*
COc1ccc(NC(=O)Nc2nccs2)cc1	1%	14%	13µM*	-5	16µM*	11
COc1ccc(C(NC(=O)Cn2c(=O)c3c(ncn3C)n(C)c2=O)C(C)C)cc1 (configuration not stated)	x	x	x	3	x	x
CC(C)(C)C(=O)N1N=C(c2ccco2)CC1c1ccc2nccnc2c1 (configuration not stated)	x	x	x	2	x	x
C[C@H](NC(=O)c1nc[nH]c1C(=O)N[C@@H](Cc1ccccc1)C(=O)OCc1ccccc1)c1ccccc1	7.9µM*	4.5µM*	u	1	u	16
Cc1ccc(NC(=O)c2ccc3c(c2)NC(=O)c2ccccc2S3)cc1	x	x	3.7µM*	-8	2.6µM*	x
CC(=O)NC(c1cc(F)c2cccnc2c1O)C1CC1 (configuration not stated)	x	x	x	1	x	x
c1ccc(Nc2ccc(-c3ccc(Nc4ccccc4)cc3)cc2)cc1	x	x	x	-2	x	x
Cc1ccc(/C=C/C(=O)O)s1	x	x	x	0	x	x
Cc1ccccc1-n1c(/C=C/c2c(C)n(C)c3ccccc23)nc2ccccc2c1=O	x	x	6.5µM*	-18	8.2µM*	x
Cc1ccc(C(=O)CSc2ccc(-c3cccnc3)nn2)cc1	2.5µM*	112µM*	-27%	-8	u	26
COc1ccccc1N1CC(c2nc3ccc(C)cc3[nH]2)CC1=O (configuration not stated)	x	x	x	-1	x	x
CCOc1cccc(C(=O)NC23CC4CC(CC(C4)C2)C3)c1	x	x	x	-2	x	x
SMILES	VP16 counter	RORgamma inh	DT40 TDP1 CPT	LDHA inh	TDP1 cell noCPT	IL-1B inflam inh
CCCC(=O)OC/C(O)=C(\C#N)c1nc2ccccc2[nH]1	u	4µM*	-14%	2	u	-105*
c1ccc(CCC2CCNCC2)cc1	x	x	x	3	x	x
c1ccc2c(c1)CCN(C1=Nc3cccc4cccc1c34)C2	9%	u	u	14	u	-91*
O=c1c2sc(-c3ccccc3)cc2nc2n1CCCCC2	-15%	-3%	-21%	-2	12µM*	x
COC(=O)c1ccccc1NC(=O)COCc1cc(-c2cccs2)on1	x	x	u	-14	u	x
CC(NC(=O)/C=C/c1ccc(Br)cc1)C1CC2CCC1C2 (configuration not stated)	x	x	x	-7	x	x
Cc1nnc2ccc(-c3cccc(NC(=O)c4ccc(Br)o4)c3)nn12	3%	1%	u	-4	23µM*	-65*
NS(=O)(=O)c1ccc(N2N=C(c3ccccc3)CC2c2cccc(Br)c2)cc1 (configuration not stated)	x	x	-20%	-5	-29%	-57*
O=C(Nc1cccc(F)c1)C1CCCCC1	x	x	-1%	1	1%	14
COC(=O)c1ccc(NC(=O)CC2C(=O)N(c3ccc(C)cc3)C(=O)N2Cc2ccc(OC)cc2)cc1 (configuration not stated)	x	x	u	-5	u	x
O=C(CN1CCOCC1)N1CCN(S(=O)(=O)c2ccccc2)C1c1ccccc1 (configuration not stated)	-5%	12%	-20%	-14	-16%	17
COc1cc(OC)cc(C(=O)/C=C2\Sc3ccccc3N2C)c1	-7%	11%	-2%	-8	0%	-26
COc1cccc(/C=C/c2ccc3cccc(O)c3n2)c1OC	5.6µM*	2.8µM*	u	3	16µM*	35
CCCc1nc2ccccc2c(C(=O)OCC(=O)NC(=O)NC(C)(C)C)c1CC	x	x	x	-14	x	x
CC(C)(C)c1ccc(C(=O)OC/C(O)=C(\C#N)c2nc3ccccc3s2)cc1	-15%	-2%	u	2	u	i
COc1ccc(CN2CC(=O)N(c3ccc(C)cc3)C2=S)cc1OC	5%	27%	0%	3	u	-4
COc1ccc(-c2nc(N)n(S(=O)(=O)c3ccc(C)cc3)n2)cc1	-1%	23%	u	-1	u	0
